Experiment in all cases: log2 fold change, soluble protein after heating vs DMSO (PISA); higher = thermal stabilisation; K562 cells, 10 uM, 30 min; active = over 0.2 and 3.5 SD of the protein, either way, in both replicates (recomputed)
Compound in one experiment: Cc1ccc(NC(=O)c2ccc(CN3CC[C@H](N(C)C)C3)c(C(F)(F)F)c2)cc1Nc1nccc(-c2cncnc2)n1 [bafetinib]
The gist of the method:
(§1)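 K562 cells at 2×10^6 cells/mL were exposed to 10 μM compound for 30 min, then aliquots were heated for 3 min across 48°C-58°C, pooled, and extracted in PBS containing 0.5% NP-40 at 4°C. The supernatant after 21,000xg for 90 min was taken as soluble protein and measured by TMTpro 16plex LC-MS/MS with channel sums equalised. Thermal stability is reported relative to control samples, with values from duplicates. Fold changes are given on a log2 scale.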

Compound in experiment [1]: Cc1cccc(CC(=O)N2CCc3c2ccc(-c2cn(C)c4ncnc(N)c24)c3F)n1
The gist of the method: as §1

Compound in another experiment: Cc1cn(-c2cc(NC(=O)c3ccc(C)c(Nc4nccc(-c5cccnc5)n4)c3)cc(C(F)(F)F)c2)cn1 [nilotinib]
The gist of the method: as §1

Compound in experiment [2]: Cc1nc(Nc2n[nH]c3c2CN(C(=O)N[C@H](CN(C)C)c2ccccc2)C3(C)C)c2sccc2n1
The gist of the method:
as §1

Compound in experiment [3]: Cc1ncc(-c2ccnc(Nc3ccc(S(C)(=O)=O)cc3)n2)n1C(C)C
In short, it runs like this: as §1

Compound in the next experiment: Cn1cncc1[C@@](N)(c1ccc(Cl)cc1)c1ccc2c(c1)c(-c1cccc(Cl)c1)cc(=O)n2C [tipifarnib]
The gist of the method:
as §1

Compound in the next experiment: FC(F)(F)c1ccc(/C=C/c2nc(COc3ccc(CCCCn4ccnn4)cc3)co2)cc1 [mubritinib]
In short, it runs like this: as §1

Compound in a further experiment: Cc1nc(Nc2ncc(C(=O)Nc3c(C)cccc3Cl)s2)cc(N2CCN(CCO)CC2)n1 [dasatinib]
In short, it runs like this: as §1

Compound in experiment [4]: Cn1cc(-c2ccc3c(c2)CCN3C(=O)Cc2cccc(C(F)(F)F)c2)c2c(N)ncnc21
In short, it runs like this:
as §1

Compound in experiment [5]: Cn1cc(-c2ccc3nnc(C(F)(F)c4ccc5ncccc5c4)n3n2)cn1
The gist of the method:
as §1

The text below walks through data of the supplement of paper PMC10849652.

Of roughly 7,900 targets only a part is listed; those with a hit were picked by preference. About 0.6% of all pairs of compound and target were hits. A number with no mark means an inactive call.

Chain of UniProt P51956 (P51956 whole entry, looked up): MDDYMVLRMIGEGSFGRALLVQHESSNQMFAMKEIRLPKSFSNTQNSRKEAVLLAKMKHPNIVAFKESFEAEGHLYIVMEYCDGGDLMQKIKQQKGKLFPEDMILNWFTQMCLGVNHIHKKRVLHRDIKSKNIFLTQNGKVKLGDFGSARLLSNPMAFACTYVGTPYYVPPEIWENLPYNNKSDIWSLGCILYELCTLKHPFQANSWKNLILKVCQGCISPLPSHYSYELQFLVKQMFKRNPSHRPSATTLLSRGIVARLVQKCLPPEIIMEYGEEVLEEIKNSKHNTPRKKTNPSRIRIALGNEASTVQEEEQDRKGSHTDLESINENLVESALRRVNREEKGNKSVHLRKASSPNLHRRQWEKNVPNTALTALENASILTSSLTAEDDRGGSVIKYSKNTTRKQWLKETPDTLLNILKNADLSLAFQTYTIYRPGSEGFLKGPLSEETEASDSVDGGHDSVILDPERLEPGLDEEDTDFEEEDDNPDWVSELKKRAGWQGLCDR
Chain of UniProt Q8N573 (Q8N573 whole entry, looked up): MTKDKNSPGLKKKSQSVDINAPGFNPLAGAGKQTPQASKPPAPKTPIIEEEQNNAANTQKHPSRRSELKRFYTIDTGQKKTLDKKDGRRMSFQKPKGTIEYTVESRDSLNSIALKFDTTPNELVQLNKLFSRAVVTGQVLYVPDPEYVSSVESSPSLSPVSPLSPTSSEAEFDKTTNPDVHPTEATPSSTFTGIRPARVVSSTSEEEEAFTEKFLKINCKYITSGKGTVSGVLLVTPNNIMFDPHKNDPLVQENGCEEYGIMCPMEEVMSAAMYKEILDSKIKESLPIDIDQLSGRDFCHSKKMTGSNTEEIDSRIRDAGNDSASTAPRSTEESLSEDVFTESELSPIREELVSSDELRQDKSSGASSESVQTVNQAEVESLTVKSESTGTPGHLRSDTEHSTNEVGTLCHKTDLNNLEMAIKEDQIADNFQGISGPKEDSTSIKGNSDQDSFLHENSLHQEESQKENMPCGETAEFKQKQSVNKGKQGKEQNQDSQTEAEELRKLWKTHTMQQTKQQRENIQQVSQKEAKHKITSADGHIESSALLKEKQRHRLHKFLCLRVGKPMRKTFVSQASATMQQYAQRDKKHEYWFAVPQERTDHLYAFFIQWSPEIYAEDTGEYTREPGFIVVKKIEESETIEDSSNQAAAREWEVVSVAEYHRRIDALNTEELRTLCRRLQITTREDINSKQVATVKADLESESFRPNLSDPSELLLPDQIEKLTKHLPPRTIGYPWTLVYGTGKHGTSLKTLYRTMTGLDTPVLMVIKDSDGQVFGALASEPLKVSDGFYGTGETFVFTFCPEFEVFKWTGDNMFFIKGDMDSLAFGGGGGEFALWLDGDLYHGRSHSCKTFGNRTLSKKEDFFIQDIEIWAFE
Chain of UniProt O75052 (O75052 whole entry, looked up): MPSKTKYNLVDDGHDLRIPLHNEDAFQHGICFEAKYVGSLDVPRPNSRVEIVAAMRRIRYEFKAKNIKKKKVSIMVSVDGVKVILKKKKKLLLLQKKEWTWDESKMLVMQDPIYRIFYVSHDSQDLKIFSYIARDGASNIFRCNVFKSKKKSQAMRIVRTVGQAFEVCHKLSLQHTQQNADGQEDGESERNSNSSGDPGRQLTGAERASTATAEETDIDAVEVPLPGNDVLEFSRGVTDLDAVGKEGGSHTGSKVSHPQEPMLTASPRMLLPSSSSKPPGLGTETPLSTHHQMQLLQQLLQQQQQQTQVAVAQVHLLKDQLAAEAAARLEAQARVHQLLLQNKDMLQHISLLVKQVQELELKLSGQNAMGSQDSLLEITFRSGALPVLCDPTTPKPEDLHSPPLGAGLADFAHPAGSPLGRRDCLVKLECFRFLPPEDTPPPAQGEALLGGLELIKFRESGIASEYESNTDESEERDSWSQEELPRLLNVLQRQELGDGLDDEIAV
Chain of UniProt B2RBV5 (B2RBV5 whole entry, looked up): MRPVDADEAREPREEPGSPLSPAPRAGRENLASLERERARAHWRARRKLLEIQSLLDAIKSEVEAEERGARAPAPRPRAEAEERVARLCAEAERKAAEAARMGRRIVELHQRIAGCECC
Chain of UniProt Q9H4L5 (Q9H4L5 whole entry, looked up): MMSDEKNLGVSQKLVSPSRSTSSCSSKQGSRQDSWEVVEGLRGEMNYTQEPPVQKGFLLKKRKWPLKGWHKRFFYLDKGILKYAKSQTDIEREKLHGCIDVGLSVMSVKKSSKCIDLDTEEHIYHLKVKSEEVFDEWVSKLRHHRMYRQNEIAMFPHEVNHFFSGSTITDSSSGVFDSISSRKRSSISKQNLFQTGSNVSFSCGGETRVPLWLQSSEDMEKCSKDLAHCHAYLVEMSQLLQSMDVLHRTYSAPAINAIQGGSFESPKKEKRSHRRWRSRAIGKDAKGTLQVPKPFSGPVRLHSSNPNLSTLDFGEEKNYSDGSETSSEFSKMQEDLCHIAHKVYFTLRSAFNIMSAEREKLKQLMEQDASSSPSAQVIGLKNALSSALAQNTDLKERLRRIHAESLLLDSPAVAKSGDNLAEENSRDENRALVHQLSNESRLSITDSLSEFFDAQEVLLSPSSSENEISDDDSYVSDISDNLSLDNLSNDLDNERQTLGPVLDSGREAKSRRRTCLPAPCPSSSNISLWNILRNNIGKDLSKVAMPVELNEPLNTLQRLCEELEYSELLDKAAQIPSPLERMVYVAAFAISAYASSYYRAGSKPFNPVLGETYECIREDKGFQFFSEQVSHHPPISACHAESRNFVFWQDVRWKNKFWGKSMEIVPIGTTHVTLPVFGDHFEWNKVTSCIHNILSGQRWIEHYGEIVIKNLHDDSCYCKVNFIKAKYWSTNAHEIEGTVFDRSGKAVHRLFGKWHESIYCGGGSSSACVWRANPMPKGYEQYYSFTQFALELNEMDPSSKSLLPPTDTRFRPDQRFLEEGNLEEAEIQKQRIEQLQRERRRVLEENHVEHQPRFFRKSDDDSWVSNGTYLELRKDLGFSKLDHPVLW
Chain of UniProt Q9BVC4 (Q9BVC4 whole entry, looked up): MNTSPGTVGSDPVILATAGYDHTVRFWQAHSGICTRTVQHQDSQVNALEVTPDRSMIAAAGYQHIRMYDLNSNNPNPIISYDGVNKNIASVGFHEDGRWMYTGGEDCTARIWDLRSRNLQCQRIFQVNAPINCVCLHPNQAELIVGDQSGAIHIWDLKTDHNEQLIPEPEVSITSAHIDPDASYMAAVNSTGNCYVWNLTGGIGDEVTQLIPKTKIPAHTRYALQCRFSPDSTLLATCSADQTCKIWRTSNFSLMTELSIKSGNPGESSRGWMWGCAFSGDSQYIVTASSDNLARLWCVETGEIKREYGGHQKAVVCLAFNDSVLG
Chain of UniProt Q8WZ82 (Q8WZ82 whole entry, looked up): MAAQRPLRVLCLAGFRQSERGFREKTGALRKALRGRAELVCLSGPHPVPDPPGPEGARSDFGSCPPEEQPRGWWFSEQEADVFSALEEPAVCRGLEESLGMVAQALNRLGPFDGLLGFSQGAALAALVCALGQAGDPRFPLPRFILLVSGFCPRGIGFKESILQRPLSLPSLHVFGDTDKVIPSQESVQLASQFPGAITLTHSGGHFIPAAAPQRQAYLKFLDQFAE
Chain of UniProt Q9BSU3 (Q9BSU3 whole entry, looked up): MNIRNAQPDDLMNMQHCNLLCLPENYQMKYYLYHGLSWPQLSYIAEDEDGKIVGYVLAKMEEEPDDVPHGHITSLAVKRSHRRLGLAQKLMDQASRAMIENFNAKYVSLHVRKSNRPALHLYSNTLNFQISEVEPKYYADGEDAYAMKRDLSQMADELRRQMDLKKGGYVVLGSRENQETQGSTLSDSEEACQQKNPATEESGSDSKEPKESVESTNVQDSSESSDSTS
Chain of UniProt P0C024 (P0C024 whole entry, looked up): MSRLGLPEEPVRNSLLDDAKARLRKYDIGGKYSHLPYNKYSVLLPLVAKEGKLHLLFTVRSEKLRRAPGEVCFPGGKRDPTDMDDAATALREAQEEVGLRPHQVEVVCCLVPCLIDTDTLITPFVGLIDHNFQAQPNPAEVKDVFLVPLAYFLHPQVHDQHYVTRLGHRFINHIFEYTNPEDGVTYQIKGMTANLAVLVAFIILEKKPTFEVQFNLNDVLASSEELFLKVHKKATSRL
Chain of UniProt P40692 (P40692 whole entry, looked up): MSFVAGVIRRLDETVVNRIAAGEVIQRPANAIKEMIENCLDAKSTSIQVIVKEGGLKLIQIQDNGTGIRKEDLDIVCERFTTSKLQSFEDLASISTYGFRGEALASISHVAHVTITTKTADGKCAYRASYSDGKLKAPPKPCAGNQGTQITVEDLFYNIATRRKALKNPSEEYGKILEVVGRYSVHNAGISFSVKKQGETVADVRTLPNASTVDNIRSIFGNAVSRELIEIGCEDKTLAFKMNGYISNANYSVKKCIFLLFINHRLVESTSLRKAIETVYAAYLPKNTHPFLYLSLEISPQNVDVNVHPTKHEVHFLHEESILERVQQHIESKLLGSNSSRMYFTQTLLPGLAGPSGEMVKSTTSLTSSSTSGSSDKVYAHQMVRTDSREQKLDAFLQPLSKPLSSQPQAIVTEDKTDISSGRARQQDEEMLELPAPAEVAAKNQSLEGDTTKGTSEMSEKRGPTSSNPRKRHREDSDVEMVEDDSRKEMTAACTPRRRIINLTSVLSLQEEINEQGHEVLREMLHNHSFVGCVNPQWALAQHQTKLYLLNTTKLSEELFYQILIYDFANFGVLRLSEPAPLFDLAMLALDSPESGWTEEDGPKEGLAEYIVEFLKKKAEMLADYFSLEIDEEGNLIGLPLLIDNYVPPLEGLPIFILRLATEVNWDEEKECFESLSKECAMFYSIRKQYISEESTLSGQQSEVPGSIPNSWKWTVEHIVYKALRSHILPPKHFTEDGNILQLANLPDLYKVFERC
Chain of UniProt Q9UI43 (Q9UI43 whole entry, looked up): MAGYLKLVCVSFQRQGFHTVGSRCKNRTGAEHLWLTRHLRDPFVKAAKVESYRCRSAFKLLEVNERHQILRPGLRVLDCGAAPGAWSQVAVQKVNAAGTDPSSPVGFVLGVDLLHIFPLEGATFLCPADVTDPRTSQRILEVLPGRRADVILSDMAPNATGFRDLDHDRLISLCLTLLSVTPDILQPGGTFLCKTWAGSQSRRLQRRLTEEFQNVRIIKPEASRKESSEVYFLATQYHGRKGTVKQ

Turning to NA (UniProt B2RBV5), the log2 fold change with bafetinib is -0.005; in experiment [1], -0.084; in the experiment with nilotinib, -0.433; in [2], 0.828 (active); in experiment [3], -0.195; in the experiment with tipifarnib, 0.075. In addition, the log2 fold change in the experiment with mubritinib was 0.04.

Regarding NA, A0A1W2PSA9, the log2 fold change in experiment [1] was 0.022; in the experiment with dasatinib, 0.289; in experiment [4], 0.218; in [5], -0.118.

As to NASP isoform 2 (UniProt P49321), the log2 fold change with mubritinib is -0.347.

On to MXRA7 isoform 3 (UniProt P84157), for which the log2 fold change in experiment [5] is -0.078; with tipifarnib it was 0.011.

As to NOS1AP (UniProt O75052), the log2 fold change in the experiment with bafetinib is -0.052; in experiment [4], 0.067; in experiment [5] it was -0.179; with tipifarnib, -0.037; with mubritinib, 0.165.

In the case of NUDT7 (UniProt P0C024), the log2 fold change with bafetinib is 0.418; in experiment [1], -0.122; in the experiment with nilotinib, 0.093; in experiment [2] it was 0.006; in experiment [3], -0.03; in experiment [5] it was 0.027.

MITF (UniProt O75030): the log2 fold change was 0.001 in experiment [1]; -0.071 in the experiment with nilotinib; -0.07 in experiment [2]; -0.047 in experiment [3]; 0.084 in the experiment with mubritinib.

Take MORC2 (UniProt Q9Y6X9): the log2 fold change is -0.036 with bafetinib, 0.018 with tipifarnib and 0.126 with mubritinib.

Regarding MLST8 (UniProt Q9BVC4), the log2 fold change in the experiment with bafetinib was 0.005; in the experiment with nilotinib it was -0.125; in experiment [2] it was 0.085; with dasatinib, -0.152; in [3] it was -0.059; in experiment [4], 0.028. The log2 fold change with tipifarnib was -0.109; with mubritinib, 0.1.

For OXR1 isoform 2 (UniProt Q8N573), the log2 fold change in experiment [1] is -0.009; in the experiment with nilotinib, -0.028; in experiment [2], -0.002; with dasatinib it was 0; in experiment [3], -0.094; in experiment [4] it was 0.15. The values for the log2 fold change (in [5]; with tipifarnib) were 0.099 and -0.019, respectively.

On to MLH1 (UniProt P40692), for which the log2 fold change is -0.063 with bafetinib; 0.035 in [1]; -0.212 in the experiment with dasatinib; 0.005 in experiment [4]; 0.047 with tipifarnib; -0.073 with mubritinib.

For NEK3 (UniProt P51956), the log2 fold change in experiment [1] was -0.246; with nilotinib, -0.026; in experiment [2] it was -0.173; in the experiment with dasatinib, -0.055; in experiment [3], -0.037; in experiment [4], 0.101. Also, the log2 fold change in [5] is -0.002; with tipifarnib, -0.088; in the experiment with mubritinib, -0.076.

With NCK1 (UniProt P16333), the log2 fold change was 0.062 with bafetinib; -0.069 with nilotinib; -0.421 in [2]; -0.138 with dasatinib; 0.046 in experiment [3]; -0.086 in experiment [4]. Further, the log2 fold change is -0.044 in experiment [5], 0.008 with tipifarnib and -0.058 in the experiment with mubritinib.

As for OVCA2 (UniProt Q8WZ82), the log2 fold change was 0.171 in the experiment with bafetinib; 0.039 in [1]; 0.026 with nilotinib; -0.326 in [2]; -0.163 in [3]; -0.003 in experiment [5]. Moreover, the log2 fold change with tipifarnib is -0.059; with mubritinib, -0.231.

In the case of OSBPL3 (UniProt Q9H4L5), the log2 fold change with nilotinib is 0.316; in experiment [2] it was 0.114; with dasatinib it was 0.447; in [3] it was -0.213; in [4], -0.081; in [5], -0.173. Moreover, in the experiment with tipifarnib, the log2 fold change was -0.17.

For the target MRM2 (UniProt Q9UI43), the log2 fold change with nilotinib was -0.069; in experiment [2], -0.049; with dasatinib, -0.381; in [3], 0.043; in [4] it was 0.164; in the experiment with tipifarnib, -0.011.

NAT14 (UniProt Q8WUY8): the log2 fold change in the experiment with bafetinib is -0.071; in the experiment with nilotinib, 0.003; in [2], -0.052; with dasatinib it was -0.066; in experiment [3] it was 0; in [4] it was -0.06. Moreover, the log2 fold change in experiment [5] is -0.209; in the experiment with tipifarnib, 0.054; with mubritinib it was 0.118.

PAFAH2 (UniProt Q99487): the log2 fold change in the experiment with bafetinib is -0.083; in the experiment with dasatinib it was -0.146; in [4], 0.079; in [5] it was 0.029; with tipifarnib, 0.611 (active).

On to NA (UniProt J3KR12), for which the log2 fold change with bafetinib is 0.338; with nilotinib, 0.208; in experiment [2], -0.221; in experiment [3], -0.196; in experiment [5], -0.112; in the experiment with mubritinib, 0.16.

Consider MYSM1 (UniProt Q5VVJ2), for which the figures for the log2 fold change (with bafetinib; in experiment [5]) were -0.138 and 0.18, respectively.

On to MPHOSPH8 isoform 2 (UniProt Q99549), for which the log2 fold change with dasatinib was -0.025; in experiment [4], -0.019; in experiment [5] it was -0.116; in the experiment with tipifarnib, 0.01; with mubritinib, 0.031.

As for NKTR (UniProt P30414), the log2 fold change was 1.06 with bafetinib, 0.163 with tipifarnib and 0.167 in the experiment with mubritinib.

For the target NAA11 (UniProt Q9BSU3), the log2 fold change was 0 in the experiment with bafetinib; -0.093 with nilotinib; 0.015 in experiment [2]; 0.059 in the experiment with dasatinib; -0.003 in experiment [3]; 0.102 in experiment [4]. The log2 fold change in experiment [5] is 0.176; in the experiment with tipifarnib, 0.011; with mubritinib, -0.081.

Regarding MRPS26 (UniProt Q9BYN8), the log2 fold change with bafetinib was 0.275; in experiment [1] it was -0.003; in the experiment with dasatinib, -0.031; in experiment [4], 0.007; in [5], 0.135; with tipifarnib it was -0.142. Besides, the log2 fold change in the experiment with mubritinib was 0.088.
